# Results taken from the supplement of paper PMC10646978.
# ± gives the standard deviation.
# System: RAW-Dual (murine macrophage reporter line)
# Experiment: IRF reporter (Lucia luciferase) activity fold change vs agonist alone; higher = enhanced IRF activity
# Details: modulator concentration 10 µM; agonist: 3'3'-cGAMP 10 ug/mL
# Outline: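 Overnight stimulation with a PRR agonist followed pre-incubation for 1 hour at 37 °C with compound at 10 μM final. This was done in RAW-Dual murine macrophage reporter cells seeded at 50 000 per well in 384-well plates. NF-κB (SEAP, QUANTI-Blue absorbance at 620 nm) and IRF (Lucia luciferase, QUANTI-Luc luminescence) were read from the supernatant. Each reporter's fold change relative to the mean agonist-only control on the same plate was averaged over replicate plates.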
row,SMILES,IRF reporter
1,Cc1ccccc1CNC(=O)CN(c1cccc(C(F)(F)F)c1)S(C)(=O)=O,0.956 ± 0.095
2,COc1ccc(CCC(=O)NCc2nc(N(C)C)nc(N3CCCCC3)n2)cc1,0.801 ± 0.029
3,CCOC(=O)CN1CCOCCOCCN(CC(=O)OCC)CCOCCOCC1,0.974 ± 0.052
4,CN(C)C(CNC(=O)NCc1ccc(F)cc1)c1ccc2c(c1)CCO2 (stereo not given),1.12 ± 0.064
5,CC(=O)c1ccc(Nc2ncnc(Nc3ccc(C(C)=O)cc3)c2[N+](=O)[O-])cc1,1.01 ± 0.091
6,CCCCCCc1ccc(O)cc1O,0.588 ± 0.057
7,COc1ccc(C(=O)CSc2nnc(NC(=O)C3CC(=O)N(c4cccc(OC)c4)C3)s2)cc1 (stereo not given),0.528 ± 0.026
8,COC(=O)C1=CN(CC2CCCO2)C=C(C(=O)OC)C1c1cccc(Cl)c1 (stereo not given),0.82 ± 0.037
9,O=C(C=Cc1ccc(Br)cc1)c1c(-c2ccccc2)c2cc(Cl)ccc2[nH]c1=O,0.858 ± 0.039
10,CCOCCn1c(N2CCCN(C)CC2)nc2ccccc21 [Prestw-1274],1.01 ± 0.027
11,Cc1cccc(-c2cc3nc(C)c(Cl)c(O)n3n2)c1,1.04 ± 0.039
12,COc1cc2c(cc1OC)C1Cc3ccc(OC)c(OC)c3CN1CC2 (stereo not given),0.871 ± 0.052
13,CN1CCN(c2ccc(C(=O)Nc3n[nH]c4ccc(Cc5cc(F)cc(F)c5)cc34)c(NC3CCOCC3)c2)CC1,0.129 ± 0.0061
14,CCCCCc1ccc(-c2ccc(-c3noc(-c4ccc(CCCC)cc4)n3)cc2)cc1,0.94 ± 0.067
15,O=C(CCn1c(=O)oc2ccccc21)Nc1ccccc1,0.969 ± 0.032
16,COc1cc2c(cc1OC)C(=O)C(CC1CCN(Cc3ccccc3)CC1)C2.Cl (stereo not given),0.791 ± 0.067
17,CC(C)NC(=O)CCn1c(=O)c2cc(Cl)ccc2n2c(SCc3ccc(F)cc3)nnc12,1.02 ± 0.056
18,CC(Oc1cccc(Cl)c1)C(=O)Nc1nncs1 (stereo not given),0.947 ± 0.023
19,COc1ccc(CNc2nc(N3CCC[C@H]3CO)ncc2C(=O)NCc2ncccn2)cc1Cl,1.51 ± 0.23
20,COC(=O)c1ccc(CSc2ccc3nnc(-c4cccc(F)c4)n3n2)o1,0.966 ± 0.035

row,SMILES,IRF reporter
1,CC(=NN1CCN(Cc2cccc3ccccc23)CC1)c1ccc(Br)cc1,1 ± 0.13
2,CCN1CCN(CC(O)COc2ccc(C(C)(C)C)cc2C(C)(C)C)CC1.Cl.Cl (stereo not given),0.96 ± 0.052
3,COC(C(=O)NNC(=O)c1ccccc1Cl)c1ccccc1 (stereo not given),0.618 ± 0.39
4,CCN(CC)c1ccc(C=Nc2c(C)cc(C)cc2C)cc1,0.894 ± 0.046
5,CN1CCN(C2CC(=O)N(c3ccc(N4CCOCC4)cc3)C2=O)CC1 (stereo not given),1.01 ± 0.025
6,O=c1[nH]c(NN=Cc2c3ccccc3cc3ccccc23)nc2ccccc12,0.935 ± 0.048
7,CCOc1ccccc1OCCCCOc1cccc(Cl)c1,0.956 ± 0.025
8,CCCOc1cccc(C=C2N=C(c3ccc(Cl)c([N+](=O)[O-])c3)OC2=O)c1,1.02 ± 0.041
9,Cc1[nH]c2ccccc2c1CCNCc1ccc(/C=C/C(=O)NO)cc1,0.0565 ± 0.0025
10,COc1ccc(CN(CCN(C)C)c2ccccn2)cc1.O=C(O)C=CC(=O)O,0.982 ± 0.054
11,CC1(C)OC[C@@H](COC(=O)CCc2ccc(OC[C@@H](O)CNCCNC(=O)N3CCOCC3)cc2)O1.Cl,0.985 ± 0.098
12,Cl.Nc1c2c(nc3ccccc13)CCCC2,0.616 ± 0.024
13,Br.Cc1ccc(Sc2ccccc2N2CCNCC2)c(C)c1,0.491 ± 0.057
14,O=c1oc2cc(O)ccc2c2ccccc12,0.813 ± 0.15
15,COC(=O)C1=C(C)N(C)C(C)=C(C(=O)OC)C1c1ccc(-c2ccccc2)cc1,0.989 ± 0.03
16,Oc1ccc(C=Cc2cc(O)cc(O)c2)cc1,0.493 ± 0.028
17,CCCCc1c(C)nc(NN=C(C)c2cccc([N+](=O)[O-])c2)nc1O,0.912 ± 0.032
18,O=[N+]([O-])c1ccc(Nc2ccccc2O)c2nonc12,0.69 ± 0.023
19,CC(=O)Nc1cc2nc3ccccc3nc2cc1NC(C)=O,1.09 ± 0.28
20,O=C(O)CCC(=O)Nc1ccc(Br)cc1C(=O)c1ccc(Cl)cc1,0.986 ± 0.031

# Same assay, conditions: modulator concentration 10 µM; agonist: LPS 0.1 ug/mL
row,SMILES,IRF reporter
1,Cc1ccccc1CNC(=O)CN(c1cccc(C(F)(F)F)c1)S(C)(=O)=O,1.11 ± 0.13
2,COc1ccc(CCC(=O)NCc2nc(N(C)C)nc(N3CCCCC3)n2)cc1,1.01 ± 0.078
3,CCOC(=O)CN1CCOCCOCCN(CC(=O)OCC)CCOCCOCC1,1.23 ± 0.088
4,CN(C)C(CNC(=O)NCc1ccc(F)cc1)c1ccc2c(c1)CCO2 (stereo not given),1 ± 0.062
5,CC(=O)c1ccc(Nc2ncnc(Nc3ccc(C(C)=O)cc3)c2[N+](=O)[O-])cc1,1.06 ± 0.052
6,CCCCCCc1ccc(O)cc1O,1.2 ± 0.23
7,COc1ccc(C(=O)CSc2nnc(NC(=O)C3CC(=O)N(c4cccc(OC)c4)C3)s2)cc1 (stereo not given),0.758 ± 0.059
8,COC(=O)C1=CN(CC2CCCO2)C=C(C(=O)OC)C1c1cccc(Cl)c1 (stereo not given),1.17 ± 0.069
9,O=C(C=Cc1ccc(Br)cc1)c1c(-c2ccccc2)c2cc(Cl)ccc2[nH]c1=O,1.4 ± 0.09
10,CCOCCn1c(N2CCCN(C)CC2)nc2ccccc21 [Prestw-1274],1.19 ± 0.21
11,Cc1cccc(-c2cc3nc(C)c(Cl)c(O)n3n2)c1,1 ± 0.1
12,COc1cc2c(cc1OC)C1Cc3ccc(OC)c(OC)c3CN1CC2 (stereo not given),1.09 ± 0.14
13,CN1CCN(c2ccc(C(=O)Nc3n[nH]c4ccc(Cc5cc(F)cc(F)c5)cc34)c(NC3CCOCC3)c2)CC1,0.482 ± 0.14
14,CCCCCc1ccc(-c2ccc(-c3noc(-c4ccc(CCCC)cc4)n3)cc2)cc1,1.32 ± 0.25
15,O=C(CCn1c(=O)oc2ccccc21)Nc1ccccc1,1.16 ± 0.19
16,COc1cc2c(cc1OC)C(=O)C(CC1CCN(Cc3ccccc3)CC1)C2.Cl (stereo not given),1.15 ± 0.25
17,CC(C)NC(=O)CCn1c(=O)c2cc(Cl)ccc2n2c(SCc3ccc(F)cc3)nnc12,1.15 ± 0.19
18,CC(Oc1cccc(Cl)c1)C(=O)Nc1nncs1 (stereo not given),1.28 ± 0.18
19,COc1ccc(CNc2nc(N3CCC[C@H]3CO)ncc2C(=O)NCc2ncccn2)cc1Cl,1.39 ± 0.4
20,COC(=O)c1ccc(CSc2ccc3nnc(-c4cccc(F)c4)n3n2)o1,1.05 ± 0.082

row,SMILES,IRF reporter
1,CC(=NN1CCN(Cc2cccc3ccccc23)CC1)c1ccc(Br)cc1,1.05 ± 0.12
2,CCN1CCN(CC(O)COc2ccc(C(C)(C)C)cc2C(C)(C)C)CC1.Cl.Cl (stereo not given),1.24 ± 0.14
3,COC(C(=O)NNC(=O)c1ccccc1Cl)c1ccccc1 (stereo not given),0.993 ± 0.069
4,CCN(CC)c1ccc(C=Nc2c(C)cc(C)cc2C)cc1,0.968 ± 0.063
5,CN1CCN(C2CC(=O)N(c3ccc(N4CCOCC4)cc3)C2=O)CC1 (stereo not given),1.37 ± 0.11
6,O=c1[nH]c(NN=Cc2c3ccccc3cc3ccccc23)nc2ccccc12,1.82 ± 0.16
7,CCOc1ccccc1OCCCCOc1cccc(Cl)c1,1.21 ± 0.15
8,CCCOc1cccc(C=C2N=C(c3ccc(Cl)c([N+](=O)[O-])c3)OC2=O)c1,1.55 ± 0.17
9,Cc1[nH]c2ccccc2c1CCNCc1ccc(/C=C/C(=O)NO)cc1,0.355 ± 0.032
10,COc1ccc(CN(CCN(C)C)c2ccccn2)cc1.O=C(O)C=CC(=O)O,0.915 ± 0.097
11,CC1(C)OC[C@@H](COC(=O)CCc2ccc(OC[C@@H](O)CNCCNC(=O)N3CCOCC3)cc2)O1.Cl,0.97 ± 0.11
12,Cl.Nc1c2c(nc3ccccc13)CCCC2,0.806 ± 0.25
13,Br.Cc1ccc(Sc2ccccc2N2CCNCC2)c(C)c1,1.27 ± 0.32
14,O=c1oc2cc(O)ccc2c2ccccc12,1.06 ± 0.097
15,COC(=O)C1=C(C)N(C)C(C)=C(C(=O)OC)C1c1ccc(-c2ccccc2)cc1,1.06 ± 0.16
16,Oc1ccc(C=Cc2cc(O)cc(O)c2)cc1,0.48 ± 0.087
17,CCCCc1c(C)nc(NN=C(C)c2cccc([N+](=O)[O-])c2)nc1O,1.12 ± 0.15
18,O=[N+]([O-])c1ccc(Nc2ccccc2O)c2nonc12,1.55 ± 0.11
19,CC(=O)Nc1cc2nc3ccccc3nc2cc1NC(C)=O,1.05 ± 0.092
20,O=C(O)CCC(=O)Nc1ccc(Br)cc1C(=O)c1ccc(Cl)cc1,1.31 ± 0.19
